Experimental data: PubChem BioAssay (Tox21)
Records with an inconclusive call do not appear. The source made the active and inactive calls. Unless noted, the call rests on the fitted dose curve; in most records, active means well fitted curve in the direction sought with a large enough effect in the repeat runs; inconclusive means weak or mixed curves; inactive means no such curve, though single readings can be large; an effect the other way counts as inactive or inconclusive.

What was measured:
[1] = qHTS assay to identify small molecule agonists of the peroxisome proliferator-activated receptor delta (PPARd) signaling pathway - cell viability counter screen (AID 743211); further: nearly all actives have a fitted effect of over 55% in size; further: potency means the concentration at half of the fitted maximal effect
Outline: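 Following 5 h plating at 37 C and 5% CO2, PPARd UAS-bla HEK293H cells took up test compounds for 17 h. Viability was quantified by luminescence 30 min after CellTiter-Glo addition at room temperature.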

[2] = biological target: Peroxisome proliferator-activated receptor delta (Homo sapiens) (UniProt Q03181); assay: qHTS assay to identify small molecule agonists of the peroxisome proliferator-activated receptor delta (PPARd) signaling pathway (AID 743212; calls by dose curve; further: potency means the concentration at half of the fitted maximal effect)
Outline: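 A PPARd-bla HEK293H line with beta-lactamase under an Upstream Activator Sequence is treated with compounds at 37 C. Substrate loading for 2 h at room temperature precedes the fluorescence measurement.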

[3] = qHTS assay to identify small molecule antagonists of the peroxisome proliferator-activated receptor delta (PPARd) signaling pathway - cell viability counter screen (AID 743213); further: nearly all actives have a fitted effect of over 50% in size; further: potency means the concentration at half of the fitted maximal effect
Outline: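 Cytotoxicity counter screen: CellTiter-Glo luminescence read 30 min after addition, in the same wells as the reporter assay. There, PPARd UAS-bla HEK293H cells (3000/well) were treated 17 h at 37 C with compound and 300 nM L165041.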

[4] = biological target: Peroxisome proliferator-activated receptor delta (Homo sapiens) (UniProt Q03181); assay: qHTS assay to identify small molecule antagonists of the peroxisome proliferator-activated receptor delta (PPARd) signaling pathway (AID 743215; active means well fitted inhibition curve with a large enough effect in the signal ratio in the repeat runs, not every such curve was filed as active; the % refers to the signal ratio;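 further: cells stimulated with agonist L165041 at 300 nM final during compound exposure; series mostly up to about 62 µM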)
Outline: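 Antagonist-mode beta-lactamase reporter screen: HEK293H cells with UAS-bla under PPARd control, stimulated by 300 nM L165041 (final) alongside test compound for 17 h at 37 C, then FRET fluorescence after 2 h substrate incubation.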

[5] = qHTS assay to identify small molecule agonists of the farnesoid-X-receptor (FXR) signaling pathway - cell viability counter screen (AID 743218); further: nearly all actives have a fitted effect of over 45% in size; further: potency means the concentration at half of the fitted maximal effect
Outline: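 In GeneBLAzer FXR-UAS-bla HEK 293T cells, compounds act for 16 h at 37 C. Cell viability is then scored in the reporter wells by CellTiter-Glo, 30 min at RT, luminescence.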

[6] = biological target: Vitamin D3 receptor (Homo sapiens) (UniProt P11473); assay: qHTS assay to identify small molecule agonists of the vitamin D receptor (VDR) signaling pathway (AID 743222; calls by dose curve)
Outline: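 Agonist activity measured in VDR-bla reporter cells. Exposure 16 h, 37C, 5% CO2; detection by B/G FRET substrate, 2 h RT.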

[7] = qHTS assay to identify small molecule agonists of the vitamin D receptor (VDR) signaling pathway - cell viability counter screen (AID 743224); further: series mostly up to about 63 µM; nearly all actives have a fitted effect of over 50% in size
Outline: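 VDR-bla cell line, quantitative HTS format; 16 h compound incubation (37C, 5% CO2); ATP-based CellTiter-Glo luminescence measured in the reporter assay wells.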

[8] = qHTS assay to identify small molecule antagonists of the vitamin D receptor (VDR) signaling pathway - cell viability counter screen (AID 743225); further: nearly all actives have a fitted effect of over 50% in size; further: potency means the concentration at half of the fitted maximal effect
Outline: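 In this counter screen, VDR-bla HEK 293T cells receive test compound plus 3 nM final calcitriol for 16 h at 37C. Room-temperature steps of 2 h with the beta-lactamase substrate, then 30 min with CellTiter-Glo, precede the luminescence read.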

[9] = qHTS assay to identify small molecule agonists of the NFkB signaling pathway (AID 1159509; active means well fitted curve in the direction sought with a large enough effect in the signal ratio in the repeat runs, not every such curve was filed as active; the % refers to the signal ratio; further: series mostly up to about 61 µM)
Outline: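 NFkB-bla ME-180 cells carry a beta-lactamase reporter under an NF-kB response element. They were plated overnight, then exposed to compounds for 5 h at 37 C. Read-out is LiveBLAzer FRET after 1.5 hr at room temperature (405 nm excitation; 460/530 nm emission).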

[10] = qHTS assay to identify small molecule agonists of the NFkB signaling pathway - cell viability counter screen (AID 1159515; calls by dose curve; further: series mostly up to about 61 µM; nearly all actives have a fitted effect of over 55% in size)
Outline: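 Viability in NFkB-bla ME-180 cells was measured by CellTiter-Glo luminescence, 30 min room temperature, in wells already treated 5 hr with compounds and read for reporter FRET.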

[11] = qHTS assay to identify small molecule antagonists of the retinoid-related orphan receptor gamma (ROR-gamma) signaling pathway - cell viability counter screen (AID 1159520); further: nearly all actives have a fitted effect of over 50% in size
Outline: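 Tet-on ROR gamma CHO cells (1,000/well) were plated 4 hr, given compounds in DMSO for 2 hr at 37 C, then induced with 1 uM final doxycycline for 16 hr. Viability was read as ATP by CellTiter-Glo luminescence after 30 min.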

[12] = biological target: Nuclear receptor ROR-gamma (Homo sapiens) (UniProt P51449); assay: qHTS assay to identify small molecule antagonists of the retinoid-related orphan receptor gamma (ROR-gamma) signaling pathway (AID 1159521; further: nearly all actives have a fitted effect of over 50% in size; further: potency means the concentration at half of the fitted maximal effect)
Outline: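 Screening format: cell-based luciferase reporter in CHO cells with doxycycline-inducible RORγ. Compound pre-exposure lasts 2 h, doxycycline is 1 uM final, induction runs 16 h at 37 C, and ONE-Glo luminescence is read.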

[13] = qHTS assay to identify small molecule agonists of the AP-1 signaling pathway - cell viability counter screen (AID 1159525; calls by dose curve; further: nearly all actives have a fitted effect of over 55% in size)
Outline: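 ME-180 AP-1-bla, 2500 cells/well, Opti-MEM + 0.5% dialyzed FBS; overnight 37 °C; cpd 15-pt titration, 5 h 37 °C; CellTiter-Glo 30 min RT; luminescence read; normalised to TOAB and DMSO controls.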

[14] = qHTS assay to identify small molecule agonists of the AP-1 signaling pathway (AID 1159526; calls by dose curve)
[15] = biological target: Bile acid receptor (Homo sapiens) (UniProt Q96RI1); assay: qHTS assay to identify small molecule antagonists of the farnesoid-X-receptor (FXR) signaling pathway (AID 743217; active means well fitted inhibition curve with a large enough effect in the signal ratio in the repeat runs, not every such curve was filed as active; the % refers to the signal ratio)
Outline: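 Beta-lactamase reporter under UAS control in HEK 293T cells; compound exposure 16 h at 37 °C in the presence of chenodeoxycholic acid (50 uM final); signal from B/G FRET substrate after 2 h at room temperature.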

[16] = biological target: Bile acid receptor (Homo sapiens) (UniProt Q96RI1); assay: qHTS assay to identify small molecule agonists of the farnesoid-X-receptor (FXR) signaling pathway (AID 743220; active means well fitted activation curve with a large enough effect in the signal ratio in the repeat runs, not every such curve was filed as active; the % refers to the signal ratio)
Outline: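 Beta-lactamase reporter under UAS control in GeneBLAzer FXR HEK 293T cells (5000/well) measured with LiveBLAzer FRET substrate after 2 h at room temperature. Compound exposure lasted 16 h at 37C.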

[17] = qHTS assay to identify small molecule antagonists of the farnesoid-X-receptor (FXR) signaling pathway - cell viability counter screen (AID 743221; active means well fitted cell-killing curve with a large enough effect in the repeat runs, not every such curve was filed as active; further: nearly all actives have a fitted effect of over 50% in size; further: potency means the concentration at half of the fitted maximal effect)
Outline: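 Compound effects on cell number were measured as CellTiter-Glo luminescence in HEK 293T cells expressing FXR-UAS-bla, after 16 h at 37 C with 50 uM CDCA (final).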

[18] = biological target: Vitamin D3 receptor (Homo sapiens) (UniProt P11473); assay: qHTS assay to identify small molecule antagonists of the vitamin D receptor (VDR) signaling pathway (AID 743223; active means well fitted inhibition curve with a large enough effect in the signal ratio in the repeat runs, not every such curve was filed as active; the % refers to the signal ratio)
Outline: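 Beta-lactamase activity in VDR-bla cells is measured by FRET substrate fluorescence (2 h, room temperature) after cells spend 16 h at 37C with test compound and 3 nM final 1alpha,25-dihydroxyvitamin D3.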

[19] = qHTS assay to identify small molecule agonists of the endoplasmic reticulum stress response signaling pathway - cell viability counter screen (AID 1159517; calls by dose curve)
Outline: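 CellTiter-Glo was added to wells already read for beta-lactamase FRET, and luminescence was recorded 30 min later. Cells: ESRE-bla HeLa, 1,500 per well, compound exposure 5 hr at 37 C.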

Measured: Potency

Bile acid receptor (Homo sapiens), sequence (Q96RI1 whole entry, looked up): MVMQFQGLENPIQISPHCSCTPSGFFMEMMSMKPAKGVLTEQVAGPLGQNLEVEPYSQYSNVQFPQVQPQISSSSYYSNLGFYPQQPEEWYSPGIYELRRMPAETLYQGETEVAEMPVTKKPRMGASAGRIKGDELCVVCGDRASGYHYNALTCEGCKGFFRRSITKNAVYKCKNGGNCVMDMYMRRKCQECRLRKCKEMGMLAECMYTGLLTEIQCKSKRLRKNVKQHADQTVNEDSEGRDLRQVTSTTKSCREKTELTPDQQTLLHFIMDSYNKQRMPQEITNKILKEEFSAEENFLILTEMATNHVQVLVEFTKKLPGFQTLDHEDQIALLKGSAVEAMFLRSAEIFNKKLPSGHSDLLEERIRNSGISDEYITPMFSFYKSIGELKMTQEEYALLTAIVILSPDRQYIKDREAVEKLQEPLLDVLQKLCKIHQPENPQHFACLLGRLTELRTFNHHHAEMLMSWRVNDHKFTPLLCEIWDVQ
Peroxisome proliferator-activated receptor delta (Homo sapiens), sequence (Q03181 whole entry, looked up): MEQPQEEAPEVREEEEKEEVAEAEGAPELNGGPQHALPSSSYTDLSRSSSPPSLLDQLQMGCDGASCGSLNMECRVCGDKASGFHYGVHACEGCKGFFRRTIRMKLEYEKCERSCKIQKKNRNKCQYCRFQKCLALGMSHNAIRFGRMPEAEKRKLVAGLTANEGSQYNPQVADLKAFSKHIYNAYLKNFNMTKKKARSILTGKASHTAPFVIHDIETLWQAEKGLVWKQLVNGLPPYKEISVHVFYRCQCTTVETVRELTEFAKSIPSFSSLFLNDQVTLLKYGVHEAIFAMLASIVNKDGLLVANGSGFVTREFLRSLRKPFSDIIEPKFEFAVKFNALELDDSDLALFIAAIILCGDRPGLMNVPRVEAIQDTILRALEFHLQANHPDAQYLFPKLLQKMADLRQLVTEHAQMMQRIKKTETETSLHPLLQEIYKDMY
Vitamin D3 receptor (Homo sapiens), sequence (P11473 whole entry, looked up): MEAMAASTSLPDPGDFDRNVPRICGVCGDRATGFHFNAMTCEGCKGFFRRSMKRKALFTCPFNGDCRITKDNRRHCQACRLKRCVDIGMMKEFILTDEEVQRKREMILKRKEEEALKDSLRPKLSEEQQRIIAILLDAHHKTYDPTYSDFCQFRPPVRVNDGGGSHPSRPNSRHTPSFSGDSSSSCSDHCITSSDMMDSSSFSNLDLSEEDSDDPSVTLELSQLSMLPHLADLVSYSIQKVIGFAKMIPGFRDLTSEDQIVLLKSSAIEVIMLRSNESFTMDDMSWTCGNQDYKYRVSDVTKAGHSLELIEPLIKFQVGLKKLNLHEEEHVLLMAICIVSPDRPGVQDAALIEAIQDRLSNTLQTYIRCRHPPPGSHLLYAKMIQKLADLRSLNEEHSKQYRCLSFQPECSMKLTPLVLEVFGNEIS

CC(CO)CO
not listed: [15] | [16] | [17] | [18] | [19]
inactive: all other assays above

CN(C)CCN1C(=O)c2ccccc2N(C)c2ccccc21
not listed: [1] | [14] | [19]
inactive: all other assays above

C[C@H]1c2cccc(O)c2C(O)=C2C(=O)[C@]3(O)C(O)=C(C(N)=O)C(=O)[C@@H](N(C)C)[C@@H]3[C@@H](O)[C@@H]21
inactive: [1] | [3] | [5] | [17] | [7] | [8] | [9] | [10] | [19] | [13]
active: [12] 29.8 µM

C/C=C/C=C/C=O
not listed: [3] | [4] | [12] | [13] | [14] | [15] | [16] | [18]
inactive: all other assays above

CCCCCC[C@@H](O)C/C=C\CCCCCCCC(=O)O
active: [2] 43.6 µM | [3] 49 µM
inactive: [4] | [15] | [18] | [7] | [9] | [10] | [19] | [11]

O=C(Nc1cccc2c(=O)cc(-c3nn[nH]n3)oc12)c1ccc(OCCCCc2ccccc2)cc1
inactive: [2] | [4] | [17] | [9] | [10] | [19] | [11]

COc1cc(Nc2c(C#N)cnc3cc(OCCCN4CCN(C)CC4)c(OC)cc23)c(Cl)cc1Cl
active: [1] 26.6 µM | [5] 13.3 µM | [17] 26.6 µM | [8] 19 µM
inactive: [6] | [9] | [10] | [19] | [12]

Cc1ccc(CO)cc1
not listed: [19]
inactive: all other assays above

c1ccc(C[n+]2cccc3ccccc32)cc1
not listed: [2] | [7] | [8] | [18] | [19]
inactive: all other assays above

Oc1cccc(O)c1O
not listed: [2] | [3] | [8] | [11] | [14] | [15] | [16]
inactive: all other assays above
